3 molecules from ChEMBL document CHEMBL1961873, “Compounds: GSK PKIS; Assays: Nanosyn kinase panel” (2012) can be followed below.

A word on the inhibition: it is the change of the read-out against control, counted positive when it falls.

Assay [1] has as its target T1, Serine/threonine-protein kinase D2 (Homo sapiens) (UniProt Q9BZL6).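 Note: mean value of PRKD2 inhibition, from the GSK PKIS screening panel.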
T1 sequence (whole entry): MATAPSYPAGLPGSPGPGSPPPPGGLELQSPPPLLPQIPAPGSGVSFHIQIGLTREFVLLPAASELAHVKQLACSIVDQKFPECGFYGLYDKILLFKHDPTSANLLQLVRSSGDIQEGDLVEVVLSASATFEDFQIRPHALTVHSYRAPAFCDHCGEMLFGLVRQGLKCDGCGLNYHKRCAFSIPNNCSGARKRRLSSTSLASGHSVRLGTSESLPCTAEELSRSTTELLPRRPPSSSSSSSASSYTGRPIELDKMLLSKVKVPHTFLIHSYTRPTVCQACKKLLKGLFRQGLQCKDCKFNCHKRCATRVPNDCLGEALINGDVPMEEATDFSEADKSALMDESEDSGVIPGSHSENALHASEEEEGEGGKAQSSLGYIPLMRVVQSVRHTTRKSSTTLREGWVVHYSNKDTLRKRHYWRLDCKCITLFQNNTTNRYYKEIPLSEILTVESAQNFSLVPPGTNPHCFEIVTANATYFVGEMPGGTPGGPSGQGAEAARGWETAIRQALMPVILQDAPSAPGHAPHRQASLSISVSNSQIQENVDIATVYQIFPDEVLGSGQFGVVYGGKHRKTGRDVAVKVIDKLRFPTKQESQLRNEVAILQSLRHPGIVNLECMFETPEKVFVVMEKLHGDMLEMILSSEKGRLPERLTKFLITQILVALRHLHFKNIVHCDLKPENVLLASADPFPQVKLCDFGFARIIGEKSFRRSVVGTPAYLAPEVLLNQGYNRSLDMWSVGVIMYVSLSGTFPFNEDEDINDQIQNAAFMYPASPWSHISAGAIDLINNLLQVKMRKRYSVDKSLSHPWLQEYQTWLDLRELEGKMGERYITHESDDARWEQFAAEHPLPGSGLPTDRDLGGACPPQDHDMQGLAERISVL
The conditions noted are these: at 1 µM.

Assay [2] addresses T2, Serine/threonine-protein kinase D3 (Homo sapiens) (UniProt O94806).
T2 sequence (whole entry): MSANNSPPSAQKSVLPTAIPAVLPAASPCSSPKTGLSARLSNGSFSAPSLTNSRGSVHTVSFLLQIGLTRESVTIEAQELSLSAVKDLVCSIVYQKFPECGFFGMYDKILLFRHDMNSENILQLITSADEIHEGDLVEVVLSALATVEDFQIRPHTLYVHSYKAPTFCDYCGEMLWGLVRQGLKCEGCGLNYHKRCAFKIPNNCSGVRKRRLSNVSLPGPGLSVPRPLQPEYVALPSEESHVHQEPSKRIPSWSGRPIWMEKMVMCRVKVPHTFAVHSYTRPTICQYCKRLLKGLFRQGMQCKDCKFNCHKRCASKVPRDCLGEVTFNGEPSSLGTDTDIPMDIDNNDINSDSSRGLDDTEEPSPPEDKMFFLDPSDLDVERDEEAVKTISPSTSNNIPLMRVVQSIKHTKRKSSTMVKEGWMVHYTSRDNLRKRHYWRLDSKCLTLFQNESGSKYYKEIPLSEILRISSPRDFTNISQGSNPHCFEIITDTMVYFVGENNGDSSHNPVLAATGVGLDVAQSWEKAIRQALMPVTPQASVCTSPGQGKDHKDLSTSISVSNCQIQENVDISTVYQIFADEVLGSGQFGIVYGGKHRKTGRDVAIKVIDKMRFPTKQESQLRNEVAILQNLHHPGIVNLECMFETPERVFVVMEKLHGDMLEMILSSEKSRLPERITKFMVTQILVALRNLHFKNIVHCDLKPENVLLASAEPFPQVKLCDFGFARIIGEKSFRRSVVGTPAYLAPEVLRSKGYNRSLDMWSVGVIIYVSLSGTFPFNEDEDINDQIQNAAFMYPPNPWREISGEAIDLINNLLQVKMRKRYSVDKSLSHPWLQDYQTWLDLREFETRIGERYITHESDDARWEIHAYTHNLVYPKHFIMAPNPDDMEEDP
The following applies: at 0.1 µM.

The target of assay [3] is T2, Serine/threonine-protein kinase D3 (Homo sapiens). The following applies: at 1 µM.
Assay [4] concerns the target T3, cGMP-dependent protein kinase 1 (Homo sapiens) (UniProt Q13976).
T3 sequence (whole entry): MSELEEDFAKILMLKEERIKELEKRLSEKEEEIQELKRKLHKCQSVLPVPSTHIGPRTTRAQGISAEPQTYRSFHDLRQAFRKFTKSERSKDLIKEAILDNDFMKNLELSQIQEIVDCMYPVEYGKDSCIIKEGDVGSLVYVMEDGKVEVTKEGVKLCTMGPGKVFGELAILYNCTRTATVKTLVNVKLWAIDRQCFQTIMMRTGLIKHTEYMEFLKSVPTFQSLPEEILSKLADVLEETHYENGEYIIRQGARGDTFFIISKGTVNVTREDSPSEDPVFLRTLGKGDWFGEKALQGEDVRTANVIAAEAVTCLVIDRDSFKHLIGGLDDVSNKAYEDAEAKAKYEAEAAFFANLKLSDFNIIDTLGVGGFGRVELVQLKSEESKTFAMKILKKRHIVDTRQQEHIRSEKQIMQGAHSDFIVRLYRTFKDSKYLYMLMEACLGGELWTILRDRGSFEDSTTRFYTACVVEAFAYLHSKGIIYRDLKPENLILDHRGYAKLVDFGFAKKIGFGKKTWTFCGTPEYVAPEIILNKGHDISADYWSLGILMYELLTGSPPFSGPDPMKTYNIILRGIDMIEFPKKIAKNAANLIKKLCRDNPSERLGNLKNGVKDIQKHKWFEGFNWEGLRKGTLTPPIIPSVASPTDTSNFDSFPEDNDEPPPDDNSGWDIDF
The conditions noted are these: at 0.1 µM.

Assay [5] concerns the target T3, cGMP-dependent protein kinase 1 (Homo sapiens). The conditions noted are these: at 1 µM.
Assay [6] addresses T4, cGMP-dependent protein kinase 2 (Homo sapiens) (UniProt Q13237).
T4 sequence (whole entry): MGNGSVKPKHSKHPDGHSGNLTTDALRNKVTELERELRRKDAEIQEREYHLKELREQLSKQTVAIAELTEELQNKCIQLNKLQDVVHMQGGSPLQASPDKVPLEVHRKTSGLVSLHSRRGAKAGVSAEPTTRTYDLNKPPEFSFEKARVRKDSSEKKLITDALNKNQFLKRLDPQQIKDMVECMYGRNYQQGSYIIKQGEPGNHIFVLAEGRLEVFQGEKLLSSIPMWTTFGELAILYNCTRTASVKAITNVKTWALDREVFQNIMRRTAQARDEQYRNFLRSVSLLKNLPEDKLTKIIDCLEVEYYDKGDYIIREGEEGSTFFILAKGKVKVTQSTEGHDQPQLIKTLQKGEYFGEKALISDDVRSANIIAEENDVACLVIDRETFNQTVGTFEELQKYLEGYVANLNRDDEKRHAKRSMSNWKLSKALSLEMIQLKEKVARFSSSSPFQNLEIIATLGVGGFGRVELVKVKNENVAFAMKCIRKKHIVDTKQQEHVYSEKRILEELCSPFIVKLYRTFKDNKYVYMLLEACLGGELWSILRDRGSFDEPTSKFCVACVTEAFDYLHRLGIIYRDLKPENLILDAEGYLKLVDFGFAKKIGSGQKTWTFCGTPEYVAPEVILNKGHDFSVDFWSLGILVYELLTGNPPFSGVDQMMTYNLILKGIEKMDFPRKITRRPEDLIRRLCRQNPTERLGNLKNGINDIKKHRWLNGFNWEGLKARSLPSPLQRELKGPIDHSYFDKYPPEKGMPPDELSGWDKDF
The conditions noted are these: at 0.1 µM.

The target in assay [7] is T4, cGMP-dependent protein kinase 2 (Homo sapiens). The conditions noted are these: at 1 µM.
The target of assay [8] is T5, cAMP-dependent protein kinase catalytic subunit PRKX (Homo sapiens) (UniProt P51817).
T5 sequence (whole entry): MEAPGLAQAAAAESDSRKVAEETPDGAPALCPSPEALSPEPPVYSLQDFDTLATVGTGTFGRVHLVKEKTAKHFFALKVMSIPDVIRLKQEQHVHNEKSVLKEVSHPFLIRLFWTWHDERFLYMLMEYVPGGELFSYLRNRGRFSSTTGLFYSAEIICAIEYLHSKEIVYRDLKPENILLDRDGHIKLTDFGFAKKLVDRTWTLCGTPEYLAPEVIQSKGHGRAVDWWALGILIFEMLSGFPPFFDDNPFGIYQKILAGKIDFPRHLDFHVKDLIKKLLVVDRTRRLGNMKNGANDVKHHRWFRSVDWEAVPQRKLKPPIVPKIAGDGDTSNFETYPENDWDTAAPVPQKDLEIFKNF
The conditions noted are these: at 0.1 µM.

The target of assay [9] is T5, cAMP-dependent protein kinase catalytic subunit PRKX (Homo sapiens). The conditions noted are these: at 1 µM.
Assay [10] has as its target Rho-associated protein kinase 1 (Homo sapiens) (UniProt Q13464). The following applies: at 0.1 µM.
The target is the same in assay [11]. The following applies: at 1 µM.
The target of assay [12] is Rho-associated protein kinase 2 (Homo sapiens) (UniProt O75116). The following applies: at 0.1 µM.
Rho-associated protein kinase 2 (Homo sapiens), sequence (O75116 whole entry, looked up): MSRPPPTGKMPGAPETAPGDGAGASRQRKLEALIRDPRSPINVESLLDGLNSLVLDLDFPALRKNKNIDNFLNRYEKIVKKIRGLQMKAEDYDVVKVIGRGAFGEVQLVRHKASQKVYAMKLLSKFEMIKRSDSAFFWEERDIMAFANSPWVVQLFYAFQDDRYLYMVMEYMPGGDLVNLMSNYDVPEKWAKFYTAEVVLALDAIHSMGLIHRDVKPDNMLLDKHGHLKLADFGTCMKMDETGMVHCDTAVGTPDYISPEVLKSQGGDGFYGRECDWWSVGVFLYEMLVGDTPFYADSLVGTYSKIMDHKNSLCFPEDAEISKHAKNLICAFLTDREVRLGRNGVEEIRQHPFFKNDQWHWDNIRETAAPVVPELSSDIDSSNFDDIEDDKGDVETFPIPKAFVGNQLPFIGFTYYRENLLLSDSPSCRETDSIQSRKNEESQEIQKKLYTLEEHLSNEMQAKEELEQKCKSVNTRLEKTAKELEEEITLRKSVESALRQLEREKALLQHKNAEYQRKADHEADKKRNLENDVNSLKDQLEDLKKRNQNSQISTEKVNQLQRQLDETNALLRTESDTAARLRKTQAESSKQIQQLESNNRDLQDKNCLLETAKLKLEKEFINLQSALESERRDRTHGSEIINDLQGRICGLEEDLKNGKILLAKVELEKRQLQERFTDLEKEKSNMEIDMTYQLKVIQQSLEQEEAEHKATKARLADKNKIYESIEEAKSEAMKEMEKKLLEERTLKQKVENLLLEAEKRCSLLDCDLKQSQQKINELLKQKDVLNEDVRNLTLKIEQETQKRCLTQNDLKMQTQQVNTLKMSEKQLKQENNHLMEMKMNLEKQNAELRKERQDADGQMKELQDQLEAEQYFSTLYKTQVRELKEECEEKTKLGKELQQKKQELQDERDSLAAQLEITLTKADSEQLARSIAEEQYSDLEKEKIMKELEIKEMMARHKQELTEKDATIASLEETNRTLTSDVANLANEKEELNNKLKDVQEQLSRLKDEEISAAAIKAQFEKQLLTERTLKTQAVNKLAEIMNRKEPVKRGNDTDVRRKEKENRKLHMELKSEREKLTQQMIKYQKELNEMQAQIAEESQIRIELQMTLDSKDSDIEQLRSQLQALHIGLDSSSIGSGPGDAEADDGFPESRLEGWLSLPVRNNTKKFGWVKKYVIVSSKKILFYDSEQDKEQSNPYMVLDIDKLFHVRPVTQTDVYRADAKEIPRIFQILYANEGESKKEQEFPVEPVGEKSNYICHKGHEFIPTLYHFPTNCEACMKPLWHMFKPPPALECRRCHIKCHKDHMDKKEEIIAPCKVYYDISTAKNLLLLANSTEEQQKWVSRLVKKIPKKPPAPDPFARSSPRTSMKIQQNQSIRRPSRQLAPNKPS
The target is the same in assay [13]. The following applies: at 1 µM.
Assay [14] has as its target Ribosomal protein S6 kinase alpha-1 (Homo sapiens) (UniProt Q15418). The following applies: at 0.1 µM.
The target is the same in assay [15]. The conditions noted are these: at 1 µM.
For assay [16], the target named is Ribosomal protein S6 kinase alpha-3 (Homo sapiens) (UniProt P51812). The conditions noted are these: at 0.1 µM.
Ribosomal protein S6 kinase alpha-3 (Homo sapiens), sequence (P51812 whole entry): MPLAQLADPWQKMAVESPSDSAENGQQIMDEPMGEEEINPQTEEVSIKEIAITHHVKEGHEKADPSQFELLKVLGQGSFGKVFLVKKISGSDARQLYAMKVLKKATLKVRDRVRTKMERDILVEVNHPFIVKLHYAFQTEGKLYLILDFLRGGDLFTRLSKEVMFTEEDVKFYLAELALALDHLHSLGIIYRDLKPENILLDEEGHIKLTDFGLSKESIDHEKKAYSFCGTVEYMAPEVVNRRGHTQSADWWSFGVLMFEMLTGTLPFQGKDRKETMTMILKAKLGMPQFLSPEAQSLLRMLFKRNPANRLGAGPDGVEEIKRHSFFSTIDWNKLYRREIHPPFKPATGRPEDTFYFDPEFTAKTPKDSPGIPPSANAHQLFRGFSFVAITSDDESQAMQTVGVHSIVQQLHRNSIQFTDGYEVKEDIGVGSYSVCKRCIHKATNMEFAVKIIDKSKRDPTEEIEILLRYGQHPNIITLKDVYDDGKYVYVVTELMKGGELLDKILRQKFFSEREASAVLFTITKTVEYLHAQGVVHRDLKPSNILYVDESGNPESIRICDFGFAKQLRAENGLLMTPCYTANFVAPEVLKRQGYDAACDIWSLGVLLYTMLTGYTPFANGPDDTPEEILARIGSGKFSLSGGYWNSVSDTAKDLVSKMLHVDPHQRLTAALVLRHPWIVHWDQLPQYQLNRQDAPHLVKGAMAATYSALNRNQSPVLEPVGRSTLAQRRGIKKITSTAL
Assay [17] shares this target. The conditions noted are these: at 1 µM.
Assay [18] addresses Ribosomal protein S6 kinase alpha-2 (Homo sapiens) (UniProt Q15349). The following applies: at 0.1 µM.
Assay [19] shares this target. The following applies: at 1 µM.
Assay [20] addresses Ribosomal protein S6 kinase alpha-6 (Homo sapiens) (UniProt Q9UK32). The following applies: at 0.1 µM.

Ribosomal protein S6 kinase alpha-1 (Homo sapiens), sequence (Q15418 whole entry): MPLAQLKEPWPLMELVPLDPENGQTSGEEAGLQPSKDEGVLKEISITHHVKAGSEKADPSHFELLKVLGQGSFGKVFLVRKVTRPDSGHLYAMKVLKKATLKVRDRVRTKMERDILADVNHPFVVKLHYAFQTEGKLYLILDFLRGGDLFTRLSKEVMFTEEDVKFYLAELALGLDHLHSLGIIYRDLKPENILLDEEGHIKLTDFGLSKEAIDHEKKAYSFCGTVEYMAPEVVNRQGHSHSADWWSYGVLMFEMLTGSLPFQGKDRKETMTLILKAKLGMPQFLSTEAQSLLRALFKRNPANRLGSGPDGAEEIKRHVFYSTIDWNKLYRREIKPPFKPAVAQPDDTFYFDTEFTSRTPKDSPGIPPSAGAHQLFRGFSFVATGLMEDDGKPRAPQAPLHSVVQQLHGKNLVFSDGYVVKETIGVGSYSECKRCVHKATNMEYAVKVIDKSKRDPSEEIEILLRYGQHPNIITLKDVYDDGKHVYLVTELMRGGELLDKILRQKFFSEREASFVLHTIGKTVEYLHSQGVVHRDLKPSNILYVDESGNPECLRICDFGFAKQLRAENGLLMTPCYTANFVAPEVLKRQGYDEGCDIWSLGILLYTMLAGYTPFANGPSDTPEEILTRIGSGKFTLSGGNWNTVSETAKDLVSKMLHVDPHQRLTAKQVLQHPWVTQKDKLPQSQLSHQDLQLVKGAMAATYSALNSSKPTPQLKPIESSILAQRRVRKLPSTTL
Rho-associated protein kinase 1 (Homo sapiens), sequence (Q13464 2-1354 limits assumed): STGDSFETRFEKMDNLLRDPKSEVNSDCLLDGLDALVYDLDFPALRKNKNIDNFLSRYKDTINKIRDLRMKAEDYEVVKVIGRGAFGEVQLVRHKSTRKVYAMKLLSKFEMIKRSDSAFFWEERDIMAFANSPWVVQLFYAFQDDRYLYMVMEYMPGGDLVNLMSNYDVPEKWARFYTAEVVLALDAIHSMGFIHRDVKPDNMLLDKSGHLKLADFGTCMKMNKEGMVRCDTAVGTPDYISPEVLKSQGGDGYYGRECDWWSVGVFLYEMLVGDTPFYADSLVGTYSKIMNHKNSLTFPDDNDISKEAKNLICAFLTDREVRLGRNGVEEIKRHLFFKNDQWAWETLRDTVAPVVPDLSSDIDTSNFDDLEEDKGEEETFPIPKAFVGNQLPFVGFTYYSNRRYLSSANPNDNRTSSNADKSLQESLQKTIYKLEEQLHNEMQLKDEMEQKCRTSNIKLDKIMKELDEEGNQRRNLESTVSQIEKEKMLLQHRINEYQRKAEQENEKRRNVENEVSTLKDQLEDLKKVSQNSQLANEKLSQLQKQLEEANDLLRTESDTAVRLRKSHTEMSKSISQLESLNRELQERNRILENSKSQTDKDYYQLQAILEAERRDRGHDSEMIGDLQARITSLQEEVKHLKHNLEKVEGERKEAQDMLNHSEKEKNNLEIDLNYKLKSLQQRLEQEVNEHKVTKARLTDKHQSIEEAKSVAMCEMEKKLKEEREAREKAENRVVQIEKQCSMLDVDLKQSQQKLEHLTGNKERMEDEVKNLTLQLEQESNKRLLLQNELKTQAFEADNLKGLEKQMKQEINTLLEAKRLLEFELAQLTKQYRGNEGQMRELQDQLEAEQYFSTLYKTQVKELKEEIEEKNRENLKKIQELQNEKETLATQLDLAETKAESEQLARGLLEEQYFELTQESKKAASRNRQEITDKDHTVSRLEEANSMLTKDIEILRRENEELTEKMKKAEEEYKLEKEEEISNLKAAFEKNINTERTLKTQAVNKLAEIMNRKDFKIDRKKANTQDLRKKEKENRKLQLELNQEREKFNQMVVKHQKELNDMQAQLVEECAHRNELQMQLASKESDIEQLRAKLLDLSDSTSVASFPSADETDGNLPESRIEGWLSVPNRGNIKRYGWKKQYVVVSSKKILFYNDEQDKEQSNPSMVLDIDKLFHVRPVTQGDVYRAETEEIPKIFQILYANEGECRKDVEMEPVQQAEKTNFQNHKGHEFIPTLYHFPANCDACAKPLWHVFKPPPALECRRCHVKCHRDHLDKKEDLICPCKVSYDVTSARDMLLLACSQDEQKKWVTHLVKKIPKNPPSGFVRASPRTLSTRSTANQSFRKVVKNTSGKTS
Ribosomal protein S6 kinase alpha-6 (Homo sapiens), sequence (Q9UK32 whole entry): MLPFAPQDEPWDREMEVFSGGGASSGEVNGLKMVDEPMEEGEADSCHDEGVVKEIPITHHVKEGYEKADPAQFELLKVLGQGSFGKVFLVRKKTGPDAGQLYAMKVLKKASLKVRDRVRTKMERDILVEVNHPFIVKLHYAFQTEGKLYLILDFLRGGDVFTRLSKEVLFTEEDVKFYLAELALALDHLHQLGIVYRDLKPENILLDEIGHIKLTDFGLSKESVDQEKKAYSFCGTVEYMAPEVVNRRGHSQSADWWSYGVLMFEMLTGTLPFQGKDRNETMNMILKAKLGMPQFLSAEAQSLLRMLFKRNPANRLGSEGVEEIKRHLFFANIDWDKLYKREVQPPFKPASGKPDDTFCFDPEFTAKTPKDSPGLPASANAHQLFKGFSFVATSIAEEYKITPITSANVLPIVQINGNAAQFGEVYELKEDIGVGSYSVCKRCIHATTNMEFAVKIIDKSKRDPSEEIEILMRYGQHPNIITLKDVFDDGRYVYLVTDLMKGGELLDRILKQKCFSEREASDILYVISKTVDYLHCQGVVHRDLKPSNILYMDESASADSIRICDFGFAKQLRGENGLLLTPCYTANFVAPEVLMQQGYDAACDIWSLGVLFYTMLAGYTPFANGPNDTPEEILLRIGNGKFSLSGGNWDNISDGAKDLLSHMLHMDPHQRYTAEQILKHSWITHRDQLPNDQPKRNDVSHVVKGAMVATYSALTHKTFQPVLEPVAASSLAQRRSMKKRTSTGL

`Cc1cccc(-c2n[nH]cc2-c2ccc3ncccc3n2)n1`: the inhibition in assay [1] is 46.9%; in assay [2], 2.2%; in assay [3], 30.5%; in [4], 1.36%; in [5], 0.89%; in [6], 0.94%. Besides, the inhibition is 0.72% in assay [7]; 0.91% in assay [8]; 1.8% in assay [9]; 0.48% in [10]; -0.22% in assay [11]; 0.72% in assay [12]. In addition, the inhibition in assay [13] is -0.18%; in assay [14] it was -0.36%; in [15], 0.1%; in assay [16], 1.16%; in [17], 1.24%; in assay [18] it was 0.29%. Moreover, the inhibition in [19] came out at 1.84%; in [20], 0.98%.
For `COc1cc2ncn(-c3cc(O[C@@H](C)c4ccccc4Cl)c(C(N)=O)s3)c2cc1OC`, the inhibition in assay [1] was 2.84%; in assay [2] it was 4.96%; in assay [3], 4.78%; in assay [4] it was 3.4%; in [5], 4.72%; in [6], 4.02%. Moreover, the inhibition in assay [7] was determined as 5.22%; in [8], 3.8%; in [9], 3.91%; in assay [10], 2.15%; in [11] it was 3.27%; in assay [12], 3.27%. Also, the inhibition is 5.4% in assay [13]; 1.94% in assay [14]; 4.51% in assay [15]; 1.79% in assay [16]; 5.13% in assay [17]; 3.03% in [18]. Moreover, the inhibition was found to be 6.66% in [19] and 1.81% in [20].
For the molecule `CN(C)c1cc2c(Nc3ccc4nc(Cc5ccccc5)[nH]c4c3)ncnc2cn1`, the inhibition in assay [1] came to 5.15%; in [2], 5.52%; in [3], 6.09%; in assay [4] it was 5.01%; in [5] it was 6.25%; in assay [6] it was 2.1%. In addition, the inhibition was found to be 4.22% in assay [7]; 2.16% in assay [8]; 2.25% in [9]; 5.7% in assay [10]; 2.36% in [11]; 3.17% in [12]. The inhibition amounted to 5.65% in assay [13]; 2.97% in [14]; 4.02% in [15]; 2.23% in [16]; 2.55% in [17]; 2.08% in assay [18]. Also, the inhibition in assay [19] turned out to be 3.2%; in assay [20], 2.02%.
